RGS12 GoLoco inh: qHTS Assay for Inhibitors of RGS12 GoLoco Motif Activity (Red Fluorophore). 0.44% of 230,000 active. Potency, µM (top dose mostly 61.6 µM), without a hit: top-dose activity, negative = inhibition, hits mostly inhibitors. Gai1:RGS12 GoLoco peptide FP, rhodamine, 10 min. Guanine nucleotide-binding protein G(i) subunit alpha-1 (Homo sapiens), P63096; active = well fitted inhibition curve with a large enough effect, not every such curve was filed as active; inactive = no such curve, though single readings can be large or run the other way; note: potency is the fitted concentration of half-maximal effect; % is set by controls: 0 for no effect and ±100 for the full control effect; nearly all actives have a fitted effect of over 30% in size
Target sequence (P63096 whole entry, looked up): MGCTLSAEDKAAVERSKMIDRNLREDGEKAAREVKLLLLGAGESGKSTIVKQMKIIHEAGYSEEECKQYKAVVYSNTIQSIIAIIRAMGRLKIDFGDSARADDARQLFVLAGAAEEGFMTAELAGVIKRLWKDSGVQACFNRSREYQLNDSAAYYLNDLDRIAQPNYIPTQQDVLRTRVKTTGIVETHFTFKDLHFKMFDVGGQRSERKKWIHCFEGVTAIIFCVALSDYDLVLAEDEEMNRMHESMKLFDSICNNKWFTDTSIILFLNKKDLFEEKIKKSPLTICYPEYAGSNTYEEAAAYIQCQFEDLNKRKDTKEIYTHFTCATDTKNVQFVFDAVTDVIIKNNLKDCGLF
HTT ATP protect: qHTS Multiplex Assay to Identify Dual Action Probes in a Cell Model of Huntington: Cytoprotection (ATP). PC12 HTT-Q103 induced, cytoprotection, ATP luminescence, 40 h. Potency, µM (series often up to 56.4 µM), for the others: cytoprotection (ATP increase), actives largely listed as activators. 0.14% of 230,000 active. AID 1471, 2008; active = well fitted curve in the direction sought with a large enough effect; inconclusive = small, poorly fitted or top-dose-only effect, or another doubt; inactive = no such curve, though single readings can be large; an effect the other way counts as inactive or inconclusive; note: potency is the fitted concentration of half-maximal effect; % of control where 0% means no effect; nearly all actives have a fitted effect of over 45% in size
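PC12 cells stably carrying ecdysone-inducible Htt exon 1 (Q103)–GFP were induced with 100 nM tebufenozide (final) alongside library compounds in a dose series. Cytoprotection was scored as retained ATP by ATPlite luminescence.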
ALDH1A1 block: qHTS Assay for Inhibitors of Aldehyde Dehydrogenase 1 (ALDH1A1) | Aldehyde dehydrogenase 1A1 (Homo sapiens), P00352 | AID 1030, 2008 | Purified ALDH1A1, NADH fluorescence, propionaldehyde substrate | Potency, µM (top dose mostly 75.3 µM), for inactives: at the highest dose activity, negative = inhibition, most hits filed as inhibitors | 7.3% of 220,000 active;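 note: potency is the fitted concentration of half-maximal effect; plate controls were no enzyme wells and a reference inhibitor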
HTT aggregate: qHTS Multiplex Assay to Identify Dual Action Probes in a Cell Model of Huntington: Aggregate Formation (GFP) | 1.1% of 220,000 active | PC12 HttQ103-GFP aggregates, Acumen cytometry, 40 h | Potency, µM (series often up to 46.1 µM), without a hit: at the top dose activity change, negative = inhibition, usual class: inhibitors | AID 1688, 2009; active = well fitted curve in the direction sought with a large enough effect; inconclusive = small, poorly fitted or top-dose-only effect, or another doubt; inactive = no such curve, though single readings can be large; an effect the other way counts as inactive or inconclusive; note: potency is the fitted concentration of half-maximal effect; % is set by controls: 0 for no effect and ±100 for the full control effect; nearly all actives have a fitted effect of over 60% in size
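PC12 cells stably carrying ecdysone-inducible HTT exon 1 Q103–GFP were induced with tebufenozide (100 nM final) and treated with library compounds in titration. GFP aggregates in lysates were counted by laser scanning cytometry.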
PNC inhibitor: High Content Assay for Compounds that inhibit the Assembly of the Perinucleolar Compartment | activity change (PNC), negative = inhibition, % at 10 µM | PC3M PTB-GFP, PNC prevalence imaging, 16 h; hits give low values | 3.1% of 140,000 active;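 active = readout at or below -70, meaning at least 70% loss of cells showing the perinucleolar compartment, a nuclear body marking cancer cells; inconclusive = readout between -30 and a set limit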;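 note: plate controls were DMSO wells for no effect and camptothecin positive control wells for full effect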
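Read-out is percentage of cells bearing a perinucleolar compartment, from automated 20x imaging of fixed, Hoechst-stained PC3M PTB-GFP cells. Cells were seeded 4 h, then exposed 16 h to compound (23 nl of library stock) in duplicate plates.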
HPGD inh: qHTS Assay for Inhibitors of HPGD (15-Hydroxyprostaglandin Dehydrogenase); purified HPGD, NADH fluorescence kinetic, PGE2 substrate; Potency, µM, for the others: at the top dose activity change, negative = inhibition, usual class: inhibitors; AID 894, 2007; 4.3% of 150,000 active; 15-hydroxyprostaglandin dehydrogenase [NAD(+)] (Homo sapiens), P15428; note: potency is the fitted concentration of half-maximal effect; % is set by controls: 0 for no effect and ±100 for the full control effect
Target sequence (P15428 whole entry, looked up): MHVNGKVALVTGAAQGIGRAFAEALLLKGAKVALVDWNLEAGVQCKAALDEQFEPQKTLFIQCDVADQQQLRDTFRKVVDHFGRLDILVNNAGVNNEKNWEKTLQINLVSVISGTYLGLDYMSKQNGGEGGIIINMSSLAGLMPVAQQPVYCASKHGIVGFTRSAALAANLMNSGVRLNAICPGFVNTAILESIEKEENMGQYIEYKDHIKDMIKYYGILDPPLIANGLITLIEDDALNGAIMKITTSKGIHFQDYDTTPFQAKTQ
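20 nM HPGD preincubated 15 min at room temperature with compound in 50 mM Tris-HCl pH 8, 0.01% Tween 20. Started with 1 mM NAD+ and 30 uM prostaglandin E2; NADH fluorescence (360/450 nm) read 5 times over 30-s intervals, last minus first.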
* hit, by the source's call; u = inconclusive; x = no result given; ! = a repeat was not active; [ ] = another dose, or the depositor's remark. Shown are actives, neighbours in structure and some others; about 11% of the full set was active somewhere. Unless noted, calls come from the whole dose curve; as a rule, active = well fitted inhibition curve with a large enough effect (not every such curve was filed as active); inconclusive = small, poorly fitted or top-dose-only effect, or another doubt; inactive = no such curve, though single readings can be large or run the other way.

SMILES	RGS12 GoLoco inh	HTT ATP protect	ALDH1A1 block	HTT aggregate	PNC inhibitor	HPGD inh
O=C(c1ccc(S(=O)(=O)N2CCCCCC2)cc1)N1CCN(c2ccccn2)CC1	-5%	-2%	13µM*	-20%	22	-18%
O=C(Nc1cccc(F)c1)C1CCN(c2nnnn2-c2ccccc2)CC1	6%	19%	22µM*	2%	u	-10%
CCCCN1CSC(=S)N(Cc2ccccc2)C1	-8%[14.2 µM]	0%[10 µM]	3.5µM*	x	x	-21%
O=C(O)CCCCCCCCCC(=O)c1cccs1	-5%	-8%	10%	3%	-5	16µM*
N=c1ccn2c(n1)O[C@@H]1[C@H](O)[C@H](CO)O[C@@H]12	3%	-79%[1.9 µM]	21%	x	x	-1%
O=S(=O)(NCCc1ccncc1)c1cc(Br)ccc1F	6%	8%[10 µM]	1%	2%	-19	0%
C[C@H](NS(=O)(=O)c1ccccc1F)C(=O)OCC(=O)N1CCc2ccccc21	3%	-12%	u	3%	-93*	5%
CCOc1ccc(-c2cc(C(=O)N3CCN(C)CC3)c3ccccc3n2)cc1	5%	-166%[0.074 µM]	u	21%	23	u
COc1cccc(OC)c1C(=O)NC(=S)Nc1cc(-c2nc3ccccc3[nH]2)ccc1Cl	14%	-38%[10 µM]	22µM*	-6%	5	-18%
O=[N+]([O-])c1ccc(-c2ccc(/C=N/O)o2)cc1	6%	5%[10 µM]	x	-3%[9.22 µM]	x	x
CC(=O)Nc1ccc(OCC(=O)NCc2ccc3c(c2)OCO3)cc1	6%	7%[10 µM]	2%	1%	x	x
COc1ccc(NC(=O)CNS(=O)(=O)c2cccc3nonc23)c(OC)c1	-19%	-26%	13µM*	u	u	u
COC(=O)COc1ccc(S(=O)(=O)NCCC2=CCCCC2)cc1	1%	-12%[10 µM]	22µM*	-9%	10	-1%
N#CCCSc1ncnc2c1oc1ccccc12	-2%	-1%[0.074 µM]	u	u	24	-27%
COc1cccc(-c2cc(C(=O)N3CCN(C(c4ccccc4)c4ccccc4)CC3)no2)c1	0%	-61%	u	-20%	u	-20%
CC1Cc2ccccc2N1Cc1nc2cc(Cl)ccc2c(=O)[nH]1 (centres undefined)	44%	-1%	u	15%[9.22 µM]	-18	-23%
COc1ccc(-n2c(-c3ccc(Br)cc3)c[n+]3c2CCc2ccccc2-3)cc1	6%	-13%[10 µM]	2%	13µM*	-134*	-6%
O=C(N/N=C/c1sc(=O)n(-c2ccccc2)c1Cl)c1ccccc1	90%	-14%[10 µM]	16µM*	12%	-7	-10%
Cc1cc(=O)[nH]c(N/N=C/c2c(C)nn(-c3ccc(F)cc3)c2Cl)n1	15%	0%[10 µM]	6.3µM*	-18%	x	x
COc1ccc2cc(C(=O)c3ccccc3)c(=O)oc2c1	-5%	-23%	14µM*	5%	32	-12%
O=C(Cc1ccccc1)n1nc(-c2ccco2)nc1SCc1ccccc1	-7%	-45%	u	1%	u	4.5µM*
Clc1ccc(NCc2nnc3n2CCCCC3)cc1	14%	-14%[0.074 µM]	8%	6%	u	-14%
COC(=O)C1=C(C(=O)OC)[C@@H]2N(Cc3ccccc3)c3ccccc3[C@@]23C[C@@H](C(=O)OC)N(S(=O)(=O)c2ccc(C#N)cc2)C3=N1	2%[14.2 µM]	4%[10 µM]	-6%[13.5 µM]	x	x	-9%
COc1ccc2cc(C(C)CO)ccc2c1 (centres undefined)	-3%	1%	-7%	8%	x	-8%
S=c1[nH]nc(C2CCCCC2)n1/N=C/c1ccncc1	-13%	1%	-8%	0.22µM*	x	x
SMILES	RGS12 GoLoco inh	HTT ATP protect	ALDH1A1 block	HTT aggregate	PNC inhibitor	HPGD inh
COc1ccc(S(=O)(=O)N(CC(=O)NC2CC2)C2CCCCC2)cc1Cl	-9%	1%	8.9µM*	18%	18	-6%
CCN(CC)Cc1c(O)ccc2c(=O)c(-c3ccc4c(c3)OCCO4)coc12	6%	12%[10 µM]	u	11µM*	-15	u
c1ccc(B2OC[C@@H]3OB(c4ccccc4)O[C@H]([C@@H]4COB(c5ccccc5)O4)[C@@H]3O2)cc1	-2%[14.2 µM]	2%[10 µM]	8%[13.5 µM]	x	x	-4%
O=C(O)CCCN1CCCCC1	5%[14.2 µM]	-5%[10 µM]	-6%[13.5 µM]	x	x	-6%
Cn1c(=O)c(Sc2ccccc2)c(O)c2ccccc21	5%	6%[10 µM]	25µM*	-14%[9.22 µM]	x	x
O=C(CN1CCCCC1)N1CCN(C(=O)CN2CCCCC2)CC1	-2%	-8%	2%	-4%[9.22 µM]	1	-4%
Cc1ccccc1-n1nnnc1SCC(=O)N(C)C1CCS(=O)(=O)C1 (centres undefined)	-4%	-1%	11µM*	-5%	x	x
CC(CCc1ccccc1)NC(=O)CN1CCN(Cc2ccccc2)C1=O (centres undefined)	4%	-1%	-3%	13%	25	-2%
Cc1ccccc1-n1c(C)cc(/C=C(\C#N)C(=O)NCC2CCCO2)c1C (centres undefined)	29%	-45%[10 µM]	14µM*	17%	37	-12%
COc1cc(/C=C2\CCC/C(=C\c3ccc(O)c(OC)c3)C2=O)ccc1O	x	-305%	x	-24%	x	x
Cc1ccc(S(=O)(=O)N(C)C)cc1NC(=O)c1ccncc1	2%	x	u	-16%	x	x
COc1cccc(CNc2ccc(N3CCCCC3)cc2)c1OC	-25%	-1%	4µM*	u	-14	-14%
Cc1cccc(C)c1NC(=S)NCCSc1ccc(Cl)cc1	2%	0%	5%	11µM*	x	x
CCCCOc1ccccc1NC(=O)c1ccco1	3%	12%	-6%	23%	-1	-1%
CCOC(=O)c1ccc(N2CSC3=C(C#N)C(c4ccc(OC)cc4OC)CC(=O)N3C2)cc1 (centres undefined)	-17%	-15%	14µM*	8%	-18	-9%
COc1ccc(CNC(=O)c2cc3c(s2)CN(Cc2ccccc2)C3)cc1	2%	-14%	10%	-2%	x	x
C/C(=N\NC(=O)c1c(Br)cnn1C)c1ccc(NC(=O)c2ccc(F)cc2)cc1	5%	x	0%	x	x	x
CCCCNC(=S)NC(=O)c1ccc(Cl)cc1Cl	-3%	-37%	25µM*	-7%	u	-17%
COc1ccc(CNC(=O)CN2CCN(S(=O)(=O)c3cccs3)CC2)cc1OC	-7%	x	11µM*	18%	x	x

Bioassay records: PubChem, National Center for Advancing Translational Sciences (NCATS)
